Source: PubChem
Hits are enriched below; roughly 32% of the tested compounds scored in any of these assays.
CYP2C19 inhib: blockers of cytochrome P450 2C19 activity – biochemical, luminescence, ADME assay, primary screen. inhibition, % at 5 µM. CYP2C19 Supersomes, luciferin-H EGE luminescence, 30 min. 21% of 96,000 active. AID 778, 2007. P33261;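 active = CYP2C19 inhibition above a set limit at 5 µM in the primary screen, cut at about 50% in these data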;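 note: plate controls were negative control wells for no effect and 2.5 mM tranylcypromine positive control for full effect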
CYP2C9 activ: human CYP2C9 activators, primary screen, biochemical, luminescence; Cytochrome P450 2C9 (Homo sapiens), P11712; recombinant CYP2C9, luciferin-H conversion; active compounds read high; factor 1 = untreated enzyme, 0 = blocked; activation factor at 5 µM; 1.4% of 96,000 active;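 active = activation factor of 2 or more for CYP2C9 at a 5 µM dose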;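 note: 0 = sulfaphenazole-blocked wells and 1 = vehicle-only wells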
Target sequence (P11712 whole entry, looked up): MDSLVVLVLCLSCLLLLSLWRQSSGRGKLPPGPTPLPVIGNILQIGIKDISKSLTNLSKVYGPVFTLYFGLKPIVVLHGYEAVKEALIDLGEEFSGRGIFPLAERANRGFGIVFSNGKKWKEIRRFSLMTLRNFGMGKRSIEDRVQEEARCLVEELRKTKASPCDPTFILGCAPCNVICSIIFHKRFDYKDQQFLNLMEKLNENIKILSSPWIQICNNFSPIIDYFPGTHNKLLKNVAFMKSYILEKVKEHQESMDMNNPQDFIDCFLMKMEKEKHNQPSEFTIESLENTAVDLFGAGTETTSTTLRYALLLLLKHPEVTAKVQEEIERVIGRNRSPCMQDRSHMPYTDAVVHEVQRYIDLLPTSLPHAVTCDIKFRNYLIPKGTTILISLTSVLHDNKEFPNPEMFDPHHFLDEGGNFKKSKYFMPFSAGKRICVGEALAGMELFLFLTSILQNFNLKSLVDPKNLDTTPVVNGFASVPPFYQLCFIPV
CYP2C9 inhib: blockers of cytochrome P450 2C9 activity – biochemical, luminescence, ADME assay, primary screen; P11712; inhibition, % at 5 µM; AID 777, 2007; 20% of 96,000 active; CYP2C9 Supersomes, luciferin-H conversion;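 active = blocking of liver enzyme CYP2C9 beyond about 50% at 5 µM, limit read from the data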
CYP2C19 act: human CYP2C19 activators, primary screen, biochemical, luminescence. recombinant CYP2C19, luciferin-H EGE luminescence; active compounds read high; 0 = fully inhibited enzyme, 1 = untreated enzyme. activation factor at 5 µM. 96,000 tested, under 10 active. Cytochrome P450 2C19 (Homo sapiens), P33261. AID 1025, 2008;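 active = activation factor of at least 2 at 5 µM in the primary screen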;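 note: 0 = wells with 2.5 mM tranylcypromine and 1 = vehicle-only wells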
PostGolgi ctrl: growth inhibition of yeast control strain, primary screen, counter-screen for post-Golgi transport modulator project; efflux-deficient yeast background strain, growth absorbance A615, 16 h; inhibition, % at 10 µM; 5% of 98,000 active; AID 738, 2007
PostGolgi yeast: phenotypic screen on post-Golgi transport, primary screen | post-Golgi transport phenotypic cell assay | inhibition, % at 10 µM | 0.9% of 98,000 active;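 note: yeast cells grown in 1536-well plates; yeast grown about 18 h at 30C before absorbance read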
* = called active by the depositor; x = no result given. Cut-off read from the data, not from the text of the source, unless noted: active = inhibition above about 30%; inactive = the rest.

SMILES	CYP2C19 inhib	CYP2C9 activ	CYP2C9 inhib	CYP2C19 act	PostGolgi ctrl	PostGolgi yeast
CCCc1nc2ccccc2c(=O)n1NC(=O)c1c(O)c2cccc3c2n(c1=O)CCC3	-16	1.1	-5	1.2	29	18
CCOc1ccc(C(=O)NCCCn2ccnc2)cc1	93*	0.8	25	0.1	0	15
COCC(C)n1c(C)cc(C(=O)CN2C(=O)NC3(CCCCC3C)C2=O)c1C (stereo unspecified)	-19	1.7	-69	1.2	16	9
O=C(NCCN1CCOCC1)c1cnn2c(-c3ccccc3)cc(-c3ccccc3)nc12	57*	0.6	36	0.4	9	0
COc1cc2[nH]c(=O)n(CCCCCC(=O)NCCCN3CCC(C)CC3)c(=O)c2cc1OC	x	x	x	x	-4	-2
O=C(Nc1ccc2nc(-c3cccnc3)[nH]c2c1)c1ccco1	10	0.8	17	0.9	0	-16
COc1ccccc1NC(=O)Cc1cccs1	37	1.4	-42	0.6	2	0
N#Cc1cc2c(nc1SCc1ccccc1)CCCCC2	14	0.8	16	0.9	31*	-3
CN(C)c1ccc(C2N(c3ccc(F)cc3)C(=O)C3CCCN32)cc1 (stereo unspecified)	36	0.7	30	0.6	-4	-3
CCOC(=O)c1cnn(-c2ccccc2)c1-n1cccc1C(=O)C(=O)Nc1ccccc1C(F)(F)F	54*	0.3	65*	0.5	7	3
COc1cccc(-c2nn(C)c3sc(C(=O)N4CCOCC4)cc23)c1	32	0.4	60*	0.7	9	-2
CCC(=O)N/C(=N/c1nc(C)cc(C)n1)Nc1cccc(OC)c1	14	0.8	17	0.9	10	9
CCC(OC(=O)CCc1nc2ccccc2[nH]c1=O)C(=O)c1ccccc1 (stereo unspecified)	99*	0.2	79*	0	-6	0
CCOC(=O)c1cnn(-c2ccccc2)c1NC(=O)c1ccccc1C	16	1.1	-5	0.8	-8	-6
Cc1nc2c(sc3nc4c(cc32)COC(C)(C)C4)c(=O)n1CC(=O)NCc1ccco1	x	x	x	x	-3	-6
O=C(CSc1nc(Nc2ccccc2)nc(N2CCOCC2)n1)N1CCc2ccccc21	33	0.5	46	0.7	54*	-2
CCOC(=O)CCn1nc(-c2ccc(Cl)cc2)cc1N	79*	0.6	38	0.2	4	3
CC(C)c1nc(SCc2c(F)cccc2Cl)c2c(=O)n(C)c(=O)n(C)c2n1	1	0.3	67*	1	12	1
CCNC(=O)CN(CCc1ccccc1)S(C)(=O)=O	72*	0.8	18	0.3	7	-7
CCOc1ccccc1N1CC(C(=O)N2CCc3ccccc32)CC1=O (stereo unspecified)	5	0.9	15	0.9	10	-1
FC(F)(F)c1cc(-c2cccs2)nc(-n2cc(Cl)cn2)n1	-6	0.7	29	1.1	16	-1
Cc1ccc2nsnc2c1S(=O)(=O)N1CCN(CCc2ccccc2)CC1	92*	1.1	-13	0.1	1	-4
Cc1ccc(C(=O)N/C(=C/c2ccco2)C(=O)Nc2cccc(C)c2)cc1	51*	0.1	90*	0.5	-6	-8
COc1cc(/C=N/n2cnnc2)ccc1OCc1ccc(C)cc1	49	0.3	70*	0.5	8	-4
C#CC(C)(CC)NC(=O)c1cc(OC)c(OC)c(OC)c1 (stereo unspecified)	-9	1.1	-12	1.1	-10	2
SMILES	CYP2C19 inhib	CYP2C9 activ	CYP2C9 inhib	CYP2C19 act	PostGolgi ctrl	PostGolgi yeast
COC(=O)c1ccccc1-c1ccc(/C=C2\C(=O)N(c3ccccc3)N=C2c2ccccc2)o1	94*	0.2	83*	0.1	9	-6
COc1ccc(Nc2nc(N3CCCC3)c3ccccc3n2)cc1	13	1	-2	0.9	7	0
COc1ccc(-c2n[nH]c(=S)n2C2CCCCC2)cc1	79*	0.7	31	0.2	28	11
CSC1=NC2C(N1)N(C)C(=O)N2C (stereo unspecified)	-12	1.2	-18	1.1	5	3
O=C(C1CCN(S(=O)(=O)N2CCC3(CC2)OCCO3)CC1)N1CCc2ccccc2C1	76*	0.6	41	0.2	6	0
C=CCOC(=O)c1cc(-c2ccc(/C=C3\C(=O)NC(=O)C(C#N)=C3C)o2)ccc1Cl	24	0.4	61*	0.8	5	-8
Cc1cc(C)c(C(=O)CSC2=NC(N)=C(C#N)C3(CCCCC3)C2C(N)=O)cc1C (stereo unspecified)	41	0.9	7	0.6	7	-1
C=CCN(C(=O)CNC(=O)c1ccco1)C(C(=O)NC1CCCCC1)c1ccccc1 (stereo unspecified)	83*	0.3	70*	0.2	1	7
Cc1ccc(-c2nnc(CSc3nc4cc5c(cc4cc3C)OCO5)o2)cc1	32	0.4	65*	0.7	18	-6
CS(=O)(=O)N1CCc2cc(S(=O)(=O)N3CCN(Cc4ccc5c(c4)OCO5)CC3)ccc21	10	0.9	12	0.9	6	0
Fc1ccc(CSc2nc3ccccc3[nH]2)c2ccccc12	99*	0	98*	0	47*	2
CC(=O)OC(/C(O)=C(\C#N)c1nc2ccccc2[nH]1)c1ccccc1 (stereo unspecified)	34	0.3	66*	0.7	5	-5
Cc1oc(-c2ccc(Cl)cc2)[n+]([O-])c1C	3	0.8	15	1	9	3
Cc1n[nH]c(=S)n1/N=C/c1ccccc1OCc1ccc(Cl)cc1	-22	0.9	11	1.2	24	-21
COc1cccc(NC(=O)C(NCCC(C)C)c2ccccc2)c1 (stereo unspecified)	29	0.7	28	0.7	8	-6
O=C(Cn1ccsc1=NC(=O)C(F)(F)F)c1ccccc1	57*	0.6	35	0.4	14	-7
COc1ccc(C(=O)Nc2cc(OC)c(NC(=O)c3ccco3)cc2OC)cc1	34	0.8	17	0.7	13	-13
O=C(C(NS(=O)(=O)c1cccs1)c1ccccc1)N1CCN(c2ccccc2F)CC1 (stereo unspecified)	69*	0.4	56*	0.3	18	-3
